In this test the test system is VDR:RXRa (NR concentration 270 nM, RXRa partner concentration 90 nM). The test can be described thus: PBM binding z-score (relative to random genomic background probes); higher = stronger binding; sequences stand for … in GC…GCGATTGACAGCGTAGAATGAAGG
The method, then:
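Protein-binding microarray (Agilent 4x180K custom design, double-stranded 60-nt probes: 5' GC cap, 34-nt variable region, 24-nt constant primer region; full probe sequence given). Purified or IVT nuclear receptor:RXRα heterodimers (3:1 NR:RXRα, mostly 270:90 nM) or homodimers were incubated for 1 h in PBS with 2% milk and no ligand, then detected with Alexa488 antibodies. Fluorescence from o1-orientation probes (~5 replicates averaged) was converted to z-scores against 500 random hg19 background probes. Variable regions are seed direct-repeat (DR0–DR5) sites, all their single-nucleotide variants and half-site ablations.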
Take ATATGTAGGTTACATCTGGGTCATTCAGGCTATG: the PBM binding z-score stood at 3.04.
In turn, ATCTCTAGGTAACAAGTTGAGTGAAAGAGAGGAC had a PBM binding z-score of 0.415.
Take AATAGTTGGTCAGCTGAGGTCACACACAATTCGG: the PBM binding z-score was determined as 4.69.
In turn, CATACAGGGGCAGCTAGGCCAGAGTAGGGACGGC came in with a PBM binding z-score of -0.446.
CCTGGGAGGACAGAAGGTCAGAGCTGTCCGCTTT had a PBM binding z-score of 1.04.
Turning to CCTGCTAGGTCAGGGTCAGCTAATCTACAGTATG, the PBM binding z-score was 2.86.
Turning to CCTTACGGGTCACTACAGGTTATAGCATCGGAGT, the PBM binding z-score is 4.06.
The figure for CTAACTAGGTCAAAGGTCAAAGTCGAGCCAACCA is 6.59.
The figure for TCTTGTGGATCAAAGGTTAAGAAAGCCGAAGCCT is 1.54; for TAGCCTAGGTCAGAGCGGGCCAGTATACGCTATA it is 0.36.
ACTATAAGTTGAGACGAGGGCAACCGATAGGTTG registered a PBM binding z-score of 1.75.
GCTTACGCGTCAAAGGTTATAGCATGAATAGAAT: the PBM binding z-score was 1.12.
On to CCTTACGGGTCACTGCCAGGTTATAGCATTTGGA, for which the PBM binding z-score was 3.73.
With TCTGCTGGGTCAGTTGGTCAGCTAACGAGCTGCC the figure was 0.238; with AGAACGAGGGCAATGAGTTAATAGCACGGGTGGC, 4.04; with TCGAGTAGGTTAGACGGGGCATTCAGCCAACATA, 1.29.
As for CCGAGTAGGTTATAGGGCATTCAGGCAACGGTGA, the PBM binding z-score was 0.402.
Sequence CCAACTGGGGCAAGGTTACCATAACGCACAGCCA yielded a PBM binding z-score of 0.166.
With ACTAGCAGGCCAAGGGTCACTAAAGATTAGTCCG the figure was 2.62; with ATACCAAGGTGCTCGTGAGGTCGTTGATACTAAC, 2.34; with ATCTCTAGGTAAGACTCAGGTCAGTGAAGAACGC, 0.693.
For the sequence GCTGCTAGGTCAACTGCTGGTCAGCTAAAGCTCG, the PBM binding z-score stood at 1.38.
In the case of ATCGAAAGGTCGAAGGTGAGTTTACCCACCCGAA, the PBM binding z-score turned out to be 4.33.
Sequence TCGAGTAGCTTAGTCGGGGCATTCAGCCAACATA returned a PBM binding z-score of -0.32.
With CCGACTGGGGCAAAGGATACCATACTCAGTACGA the figure was -0.368; with GCTGCTAGGTCAAGTGATGGTCAGCTAAAGCTCG, 1.63.
As for ATCACTAGGTAACCAAGTTCAGTGAATGCCGAAC, the PBM binding z-score is 3.92.
The figure for CCTACTGGTCCAAAGGTCATTGATTCCAATGCTC is 4.83; for CCGACTGGGGCATAAAGGTTACCATACCATCCGG it is 1.4; for ACAGACAGGTGAGTGGAGGTAACTCAGCTGGACG it is -0.0789.
TCATATAGGTAAATGCTAGGTGAAATTCCGATCT displayed a PBM binding z-score of 0.761.
With TATACAGGGTCAAAGGCCAGAGCACGAATGTCGA the figure was 4.37; with CGTCCAAGGTCAAGGTAAGTGAAAGAGACTCGAA, 3.76.
With TCATATAGGTAAACTGGTGAAAGTCCGTAAGTTA the figure was 0.597.
As for ATCGAAAAGTCGAGGTGAGTATAGAGAAAGGGAA, the PBM binding z-score was -0.237.
Take CCGACTGGGGCATAAGGCTACCATAAGCCAGCCC: the PBM binding z-score is -0.694.
In turn, CGTACTGGGCCATTCAGAGGTCATTGATCATATG yielded a PBM binding z-score of 4.27.
Sequence CGAACTAGGTCAGAACAGGAAAGTGAAGGATGAT registered a PBM binding z-score of 0.0955.
With ATCGAAAGGACGAAGGTGAGTATACCCACCCGAA the figure was -0.276; with CCGACTGGGGTAAGGTTACCATAACGCACAGCCA, 0.525.

Source of the values: the supplement of paper PMC6555819.
